Assay results: publication PMC7862700, “An all-to-all approach to the identification of sequence-specific readers for epigenetic DNA modifications on cytosine”

Experiments:
Experiment in all cases: DAPPL (digital affinity profiling via proximity ligation, sequencing); 10 mM Tris-HCl pH 7.5, 50 mM NaCl, 1 mM DTT, 4% glycerol, room temperature, 30 min; GST-TFs on glutathione beads, 16-mer random dsDNA library, 0.1% formaldehyde crosslink after washing; high values mean tight binding
Conditions in all cases: protein: recombinant; tags: N-terminal GST; dsDNA, one strand shown
SPIC = biological target: T1, SPIC (Homo sapiens, UniProt Q8N5J4 1-248)
T1 sequence: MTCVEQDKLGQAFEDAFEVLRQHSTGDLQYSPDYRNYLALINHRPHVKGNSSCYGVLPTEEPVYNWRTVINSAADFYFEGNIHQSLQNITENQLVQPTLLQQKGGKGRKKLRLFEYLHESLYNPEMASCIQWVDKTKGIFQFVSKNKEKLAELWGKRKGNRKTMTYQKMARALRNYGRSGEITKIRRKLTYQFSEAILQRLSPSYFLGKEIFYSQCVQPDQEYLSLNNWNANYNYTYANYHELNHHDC
Method in brief: (§1)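 In yeast, human transcription factors were expressed with a GST fusion, then pulled down on glutathione beads and given DNA barcodes. Pooled with a tag-only sample, they were exposed to 200 nmole of a 16-mer random double-stranded DNA library (Tris/NaCl/DTT/glycerol buffer, room temperature, 30 min), washed, crosslinked with 0.1% formaldehyde, proximity-ligated using BsaI/T4 ligase for 1 h at 37 °C, PCR-amplified and read on an Illumina NextSeq500. Each hexamer's frequency of reads for a factor, divided by the matching frequency for the tag-only sample, gives the binding signal.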

GABPA = biological target: T2, GABPA (Homo sapiens, UniProt Q06546 1-454)
T2 sequence: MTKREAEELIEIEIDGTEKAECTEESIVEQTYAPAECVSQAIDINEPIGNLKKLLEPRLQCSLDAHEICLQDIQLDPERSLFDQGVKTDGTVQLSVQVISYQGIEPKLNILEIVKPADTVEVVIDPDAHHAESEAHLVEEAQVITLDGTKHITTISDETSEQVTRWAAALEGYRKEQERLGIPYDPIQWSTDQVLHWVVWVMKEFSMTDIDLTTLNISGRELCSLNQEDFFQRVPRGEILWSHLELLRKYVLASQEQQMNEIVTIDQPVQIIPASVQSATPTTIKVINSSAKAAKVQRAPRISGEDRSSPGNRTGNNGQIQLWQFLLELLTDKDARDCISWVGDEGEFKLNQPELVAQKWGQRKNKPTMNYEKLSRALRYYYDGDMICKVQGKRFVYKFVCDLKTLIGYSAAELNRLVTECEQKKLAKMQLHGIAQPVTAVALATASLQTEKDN
Method in brief: as §1

ERG = biological target: T3, ERG (Homo sapiens, UniProt P11308 1-479)
T3 sequence: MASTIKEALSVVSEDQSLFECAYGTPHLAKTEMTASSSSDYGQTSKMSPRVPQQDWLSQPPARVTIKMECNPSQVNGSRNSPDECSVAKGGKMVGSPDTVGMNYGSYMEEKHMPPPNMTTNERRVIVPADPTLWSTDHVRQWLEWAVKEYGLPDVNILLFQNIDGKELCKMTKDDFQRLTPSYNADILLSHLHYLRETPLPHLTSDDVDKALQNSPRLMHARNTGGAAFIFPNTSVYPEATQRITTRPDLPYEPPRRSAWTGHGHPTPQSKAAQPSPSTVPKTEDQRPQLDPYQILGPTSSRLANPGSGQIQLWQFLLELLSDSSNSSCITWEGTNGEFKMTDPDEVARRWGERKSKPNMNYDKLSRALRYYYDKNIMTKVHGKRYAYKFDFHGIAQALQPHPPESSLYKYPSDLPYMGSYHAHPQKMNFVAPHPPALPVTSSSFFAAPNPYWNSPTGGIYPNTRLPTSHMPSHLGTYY
Method in brief: as §1

ELF1 = ELF1 (Homo sapiens, UniProt P32519 1-619)
Method in brief: as §1

SPI1 = SPI1 (Homo sapiens, UniProt P17947 1-270)
Method in brief: as §1

SPIB = SPIB (Homo sapiens, UniProt Q01892 1-262)
Method in brief: as §1

ELK3 = biological target: T4, ELK3 (Homo sapiens, UniProt P41970 1-407)
T4 sequence: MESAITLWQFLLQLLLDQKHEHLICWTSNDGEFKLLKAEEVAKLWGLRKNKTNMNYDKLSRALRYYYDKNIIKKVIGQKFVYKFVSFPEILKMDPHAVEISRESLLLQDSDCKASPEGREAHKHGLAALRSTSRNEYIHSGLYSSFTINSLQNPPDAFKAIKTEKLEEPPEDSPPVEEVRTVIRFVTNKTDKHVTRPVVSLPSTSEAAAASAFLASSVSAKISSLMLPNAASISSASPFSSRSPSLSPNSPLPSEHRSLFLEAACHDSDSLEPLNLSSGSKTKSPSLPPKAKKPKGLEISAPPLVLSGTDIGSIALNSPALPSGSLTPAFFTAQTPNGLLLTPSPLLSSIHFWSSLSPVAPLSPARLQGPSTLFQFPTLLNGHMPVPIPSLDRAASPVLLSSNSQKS
Method in brief: as §1

FEV = biological target: T5, FEV (Homo sapiens, UniProt Q99581 1-238)
T5 sequence: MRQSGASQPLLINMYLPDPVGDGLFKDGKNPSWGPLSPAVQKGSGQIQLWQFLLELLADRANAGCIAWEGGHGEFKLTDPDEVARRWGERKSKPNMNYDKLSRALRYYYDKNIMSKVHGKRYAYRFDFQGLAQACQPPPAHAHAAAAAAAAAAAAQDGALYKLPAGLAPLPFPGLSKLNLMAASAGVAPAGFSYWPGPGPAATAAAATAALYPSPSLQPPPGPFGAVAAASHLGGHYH
Method in brief: as §1

ELF4 = ELF4 (Homo sapiens, UniProt Q99607 1-663)
Method in brief: as §1

ELK4 = biological target: T6, ELK4 (Homo sapiens, UniProt P28324-2 1-405)
T6 sequence: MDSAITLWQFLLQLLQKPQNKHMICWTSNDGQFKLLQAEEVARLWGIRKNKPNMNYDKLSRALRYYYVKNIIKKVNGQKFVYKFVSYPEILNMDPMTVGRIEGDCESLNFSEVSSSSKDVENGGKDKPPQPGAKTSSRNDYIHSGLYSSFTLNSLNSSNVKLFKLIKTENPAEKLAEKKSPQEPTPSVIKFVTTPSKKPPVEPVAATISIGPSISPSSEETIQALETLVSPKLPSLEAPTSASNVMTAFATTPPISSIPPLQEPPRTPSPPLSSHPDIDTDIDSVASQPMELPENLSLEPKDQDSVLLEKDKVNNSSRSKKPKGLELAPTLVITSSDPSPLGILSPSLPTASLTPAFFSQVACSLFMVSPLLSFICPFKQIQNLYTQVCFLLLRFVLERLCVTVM
Method in brief: as §1

ELF3 = biological target: T7, ELF3 (Homo sapiens, UniProt P78545 1-371)
T7 sequence: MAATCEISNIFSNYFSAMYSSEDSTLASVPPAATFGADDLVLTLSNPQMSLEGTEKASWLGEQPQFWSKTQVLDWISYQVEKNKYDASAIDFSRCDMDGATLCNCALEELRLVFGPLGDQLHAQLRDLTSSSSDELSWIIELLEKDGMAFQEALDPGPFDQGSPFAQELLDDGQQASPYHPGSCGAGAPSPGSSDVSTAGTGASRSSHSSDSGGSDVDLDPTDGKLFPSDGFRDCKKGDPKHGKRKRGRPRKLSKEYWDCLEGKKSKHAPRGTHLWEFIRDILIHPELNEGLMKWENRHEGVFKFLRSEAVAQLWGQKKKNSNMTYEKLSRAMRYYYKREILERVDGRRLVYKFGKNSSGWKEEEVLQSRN
Method in brief: as §1

ETS2 = biological target: T8, ETS2 (Homo sapiens, UniProt P15036 1-469)
T8 sequence: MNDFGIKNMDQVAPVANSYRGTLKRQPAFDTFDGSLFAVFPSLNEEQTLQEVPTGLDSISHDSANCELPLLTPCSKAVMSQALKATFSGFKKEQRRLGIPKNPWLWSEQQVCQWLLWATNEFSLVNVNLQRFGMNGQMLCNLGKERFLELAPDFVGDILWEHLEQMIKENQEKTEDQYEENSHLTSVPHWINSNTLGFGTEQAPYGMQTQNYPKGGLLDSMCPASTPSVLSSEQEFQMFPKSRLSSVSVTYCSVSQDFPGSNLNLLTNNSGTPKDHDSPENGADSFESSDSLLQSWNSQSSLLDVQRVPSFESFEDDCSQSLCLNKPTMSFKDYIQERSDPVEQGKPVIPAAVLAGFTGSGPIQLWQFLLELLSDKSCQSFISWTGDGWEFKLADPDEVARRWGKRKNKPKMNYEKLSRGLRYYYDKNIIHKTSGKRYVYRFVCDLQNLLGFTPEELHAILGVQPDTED
Method in brief: as §1

ETV7 = biological target: T9, ETV7 (Homo sapiens, UniProt Q9Y603 1-341)
T9 sequence: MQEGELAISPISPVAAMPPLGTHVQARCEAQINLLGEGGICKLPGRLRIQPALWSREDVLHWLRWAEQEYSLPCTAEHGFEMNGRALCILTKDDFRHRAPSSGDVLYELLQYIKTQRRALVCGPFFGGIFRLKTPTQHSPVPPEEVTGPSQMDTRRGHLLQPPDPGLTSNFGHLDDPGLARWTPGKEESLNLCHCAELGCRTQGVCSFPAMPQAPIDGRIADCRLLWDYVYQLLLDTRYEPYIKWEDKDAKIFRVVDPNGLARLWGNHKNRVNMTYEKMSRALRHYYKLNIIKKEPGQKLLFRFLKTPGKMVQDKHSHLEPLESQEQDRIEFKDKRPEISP
Method in brief: as §1

ETV6 = ETV6 (Homo sapiens, UniProt P41212 1-452)
Method in brief: as §1

Chain of ETV6 (P41212 whole entry): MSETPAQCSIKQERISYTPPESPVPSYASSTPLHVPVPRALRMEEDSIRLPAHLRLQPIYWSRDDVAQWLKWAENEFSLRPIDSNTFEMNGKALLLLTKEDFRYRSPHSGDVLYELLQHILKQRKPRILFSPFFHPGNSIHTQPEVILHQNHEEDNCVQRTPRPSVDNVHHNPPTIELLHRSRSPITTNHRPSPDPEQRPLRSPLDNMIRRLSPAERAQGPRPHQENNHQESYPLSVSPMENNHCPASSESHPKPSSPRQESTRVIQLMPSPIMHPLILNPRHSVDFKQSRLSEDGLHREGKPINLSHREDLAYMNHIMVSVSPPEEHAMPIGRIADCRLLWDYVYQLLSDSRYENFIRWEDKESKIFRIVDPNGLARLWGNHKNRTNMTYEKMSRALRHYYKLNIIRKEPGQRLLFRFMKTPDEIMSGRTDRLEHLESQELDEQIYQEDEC
Chain of ELF4 (Q99607 whole entry): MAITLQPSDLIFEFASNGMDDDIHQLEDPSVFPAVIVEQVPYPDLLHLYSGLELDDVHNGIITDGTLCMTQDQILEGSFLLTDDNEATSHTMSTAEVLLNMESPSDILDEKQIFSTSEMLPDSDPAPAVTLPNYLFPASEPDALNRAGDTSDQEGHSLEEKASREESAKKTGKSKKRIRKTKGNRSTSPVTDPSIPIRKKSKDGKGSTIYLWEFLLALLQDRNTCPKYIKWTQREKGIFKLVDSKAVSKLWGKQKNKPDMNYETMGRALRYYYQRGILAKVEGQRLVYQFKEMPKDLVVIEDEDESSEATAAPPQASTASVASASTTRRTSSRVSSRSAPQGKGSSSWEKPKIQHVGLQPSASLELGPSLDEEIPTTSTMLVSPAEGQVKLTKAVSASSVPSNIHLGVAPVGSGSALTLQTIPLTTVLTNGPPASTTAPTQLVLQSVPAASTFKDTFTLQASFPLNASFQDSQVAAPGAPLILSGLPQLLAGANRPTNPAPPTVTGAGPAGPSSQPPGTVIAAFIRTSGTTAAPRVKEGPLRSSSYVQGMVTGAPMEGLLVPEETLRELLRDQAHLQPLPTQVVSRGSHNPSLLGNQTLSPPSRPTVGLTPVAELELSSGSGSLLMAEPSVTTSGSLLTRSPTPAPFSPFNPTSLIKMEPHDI
Chain of ELF1 (P32519 whole entry): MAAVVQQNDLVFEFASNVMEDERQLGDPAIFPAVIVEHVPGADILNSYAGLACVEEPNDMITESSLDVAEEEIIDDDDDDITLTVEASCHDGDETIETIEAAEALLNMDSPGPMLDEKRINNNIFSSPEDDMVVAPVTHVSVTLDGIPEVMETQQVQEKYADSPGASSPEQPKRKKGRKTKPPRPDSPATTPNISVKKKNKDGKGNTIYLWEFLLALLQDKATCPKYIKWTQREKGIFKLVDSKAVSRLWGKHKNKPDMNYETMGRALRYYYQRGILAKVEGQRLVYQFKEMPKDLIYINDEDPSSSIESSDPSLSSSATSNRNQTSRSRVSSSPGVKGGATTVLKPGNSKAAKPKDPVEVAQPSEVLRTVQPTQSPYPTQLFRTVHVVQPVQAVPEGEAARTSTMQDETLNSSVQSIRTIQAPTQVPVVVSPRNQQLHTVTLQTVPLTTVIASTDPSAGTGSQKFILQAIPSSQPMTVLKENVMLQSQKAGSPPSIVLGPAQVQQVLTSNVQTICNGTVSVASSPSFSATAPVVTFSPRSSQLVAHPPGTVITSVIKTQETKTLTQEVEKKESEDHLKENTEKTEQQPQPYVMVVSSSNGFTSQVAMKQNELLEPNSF
Chain of SPIB (Q01892 whole entry): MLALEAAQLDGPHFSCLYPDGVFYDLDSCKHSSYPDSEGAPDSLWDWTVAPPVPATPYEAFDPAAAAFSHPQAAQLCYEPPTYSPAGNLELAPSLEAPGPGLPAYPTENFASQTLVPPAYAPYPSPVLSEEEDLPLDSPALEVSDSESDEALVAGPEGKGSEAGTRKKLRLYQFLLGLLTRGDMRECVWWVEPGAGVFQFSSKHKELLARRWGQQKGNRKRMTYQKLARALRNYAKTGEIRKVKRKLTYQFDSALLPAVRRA

Q: For CTGGCG, which binding signal (SPIC) is on record?
A: 1.09 fold enrichment (6-mer frequency, TF over GST control)

Q: With GACTCG as the sequence, how does the binding signal (SPIC) read?
A: 1.02 fold enrichment (6-mer frequency, TF over GST control)

Q: Which results are given for GTGGCC?
A: binding signal (GABPA): 1.06 fold enrichment (6-mer frequency, TF over GST control); binding signal (ERG): 1.1 fold enrichment (6-mer frequency, TF over GST control); binding signal (ELF1): 1.05 fold enrichment (6-mer frequency, TF over GST control); binding signal (SPI1): 1.2 fold enrichment (6-mer frequency, TF over GST control); binding signal (SPIB): 1.2 fold enrichment (6-mer frequency, TF over GST control); binding signal (ELK3): 1.22 fold enrichment (6-mer frequency, TF over GST control); binding signal (FEV): 1.14 fold enrichment (6-mer frequency, TF over GST control); binding signal (SPIC): 1.02 fold enrichment (6-mer frequency, TF over GST control); binding signal (ELF4): 1.02 fold enrichment (6-mer frequency, TF over GST control); binding signal (ELK4): 1.03 fold enrichment (6-mer frequency, TF over GST control); binding signal (ELF3): 1.09 fold enrichment (6-mer frequency, TF over GST control); binding signal (ETS2): 1.01 fold enrichment (6-mer frequency, TF over GST control); binding signal (ETV7): 1.01 fold enrichment (6-mer frequency, TF over GST control); binding signal (ETV6): 1.1 fold enrichment (6-mer frequency, TF over GST control)
